Values quoted from earlier work as cited in PubChem BioAssay AID977611.
The whole screen tested about 3,900 compounds, of which about 3,900 (100%) were called active. No cut-off is given here; in the data, nearly all actives have Kd up to about 4200 µM. The set was probably picked from earlier hits. Some of the results follow. Starred links: 1 amine or outer side, 2 acyl side, 3 side chain; linkers in the order of their positions; H or OH if unused. Where a SMILES comes first, the peptide text is derived from it. Non-standard residues stand in square brackets, D forms with d. Square brackets hold non-standard residues; d marks the D form. Residues, ends and D or L forms follow the SMILES beside them. Bridges are numbered along the chain shown (N, C = ends). Peptide text beside a SMILES is read from it. [ ]: non-standard residue; d: D form. X1 = CN(C)C(N)NCCC[C@H](N[*:1])C(=O)[*:2]; Orn(CH(NH2)2) = NC(N)NCCC[C@H](N)C(=O)O; Lys(Me2) = CN(C)CCCC[C@H](N)C(=O)O; Lys(Me) = CNCCCC[C@H](N)C(=O)O; Abu = CC[C@H](N)C(=O)O

Test: PubChem AID 977611
Conditions: PDB protein-ligand complexes, literature Kd

Question: Which Kd (protein: rRNA N-glycosidase, PDB entry 4i47) does the source give for `Cn1cnc2nc(N)[nH]c(=O)c21` here?
Answer: 0.12 µM (active)

Question: Which Kd (protein: 14-3-3 protein, PDB entry 1a37) does the source give for `NCC(=O)NCC(=O)NCC(=O)N[C@@H](CO[P+](O)(O)O)C(=O)NCC(=O)NCC(=O)NCC(=O)O` here?
Answer: 0.12 µM (active)

Question: For `OC[C@H]1O[C@@H](Sc2ccc3ccccc3c2)[C@H](O)[C@@H](O)[C@H]1O`, which Kd (protein: PA-I GALACTOPHILIC LECTIN, PDB entry 4a6s) is on record?
Answer: 6.3 µM (active)

Question: Which Kd (protein: Casein kinase II subunit alpha, PDB entry 4ib5) does the source give for `CC[C@H](C)[C@@H]1NC(=O)[C@H](CCCCN)NC(=O)[C@H](Cc2ccccc2)NC(=O)CNC(=O)[C@H](Cc2ccc(O)cc2)NC(=O)[C@H](CC(C)C)NC(=O)[C@H](CCCNC(N)N)NC(=O)[C@@H](NC(=O)CN)CSSC[C@@H](C(=O)NCC(=O)O)NC(=O)CNC(=O)[C@H](Cc2cnc[nH]2)NC1=O` (H-GC[Orn(CH(NH2)2)]LYGFKIHGCG-OH; disulfide 2-12) here?
Answer: 0.56 µM (active)

Question: With `CC[C@H](C)[C@@H]1NC(=O)[C@H](Cc2cnc[nH]2)NC(=O)[C@H]([C@@H](C)CC)NC(=O)[C@H](CCCNC(N)N)NC(=O)[C@@H](N)CSSC[C@@H](C(=O)O)NC(=O)[C@H]([C@@H](C)O)NC(=O)[C@H](Cc2ccc(O)cc2)NC(=O)[C@H](Cc2ccccc2)NC(=O)[C@H](C)NC(=O)[C@H](CCCNC(N)N)NC(=O)CNC(=O)[C@@H]2CCCN2C(=O)CNC1=O` as the compound, how does the Kd (protein: Fab mAb 447-52D Light Chain, PDB entry 4m1d) read?
Answer: 0.023 µM (active)

Question: Which Kd (protein: Bifunctional protein GlmU, PDB entry 4e1k) does the source give for `COc1cc2c(Nc3ccc(NC(=O)c4ccccc4)cc3)ncnc2cc1O` here?
Answer: 0.5 µM (active)

Question: With `NC(N)NC[C@H]1Cc2ccccc2[C@@H]1NC(=O)C(=O)Nc1ccc(Cl)c(F)c1` as the compound, how does the Kd (protein: HIV-1 glycoprotein, PDB entry 4i54) read?
Answer: 0.11 µM (active)

Question: For `NCCCCCC(=O)N[C@H]1Cc2ccccc2[C@@H]1Cc1ccc2c(c1C(=O)O)OCO2`, which Kd (protein: INTEGRASE, PDB entry 4cgi) is on record?
Answer: 752 µM (active)

Question: And the Kd (protein: INTEGRASE, PDB entry 4cgj)?
Answer: 1460 µM (active)

Question: For `O[P+](O)(O)O[P+](O)(O)O[P+](O)(O)O`, which Kd (protein: DNA primase small subunit, PDB entry 4lil) is on record?
Answer: 12.5 µM (active)

Question: And the Kd (protein: Thiamine-triphosphatase, PDB entry 3tvl)?
Answer: 100 µM (active)

Question: For `C[C@@H](O)[C@H](NC(=O)[C@@H]1CCCN1C(=O)[C@H](CO[P+](O)(O)O)NC(=O)[C@@H](N)Cc1ccc(O)cc1)C(=O)N[C@@H](CO)C(=O)N1CCC[C@H]1C(=O)N[C@@H](CO)C(=O)N[C@@H](Cc1ccc(O)cc1)C(=O)N[C@@H](CO[P+](O)(O)O)C(=O)N1CCC[C@H]1C=O`, which Kd (protein: CTD INTERACTING DOMAIN of RNA processing factor SCAF8, PDB entry 3d9l) is on record?
Answer: 68 µM (active)

Question: Which Kd (protein: CTD INTERACTING DOMAIN of RNA processing factor SCAF8, PDB entry 3d9k) does the source give for `C[C@@H](O)[C@H](NC(=O)[C@@H]1CCCN1C(=O)[C@H](CO[P+](O)(O)O)NC(=O)[C@@H](N)Cc1ccc(O)cc1)C(=O)N[C@@H](CO[P+](O)(O)O)C(=O)N1CCC[C@H]1C(=O)N[C@@H](CO)C(=O)N[C@@H](Cc1ccc(O)cc1)C(=O)N[C@H](C=O)CO[P+](O)(O)O` here?
Answer: 19 µM (active)

Question: For `CNc1nc(C)c(-c2nc(Nc3cccc(C(=O)N4CCOCC4)c3)ncc2C#N)s1`, which Kd (protein: CYCLIN-DEPENDENT KINASE 2, PDB entry 4bcq) is on record?
Answer: 0.147 µM (active)

Question: For `C[C@H](N)C(=O)N[C@@H](CCCNC(N)N)C(=O)N[C@H](C(=O)N[C@@H](CCCCN)C(=O)N[C@@H](CCC(N)=O)C(=O)N[C@H](C(=O)N[C@@H](C)C(=O)N[C@@H](CCCNC(N)N)C(=O)N[C@@H](CCCCN)C(=O)O)[C@@H](C)O)[C@@H](C)O`, which Kd (protein: Histone-lysine N-methyltransferase NSD3, PDB entry 4gnf) is on record?
Answer: 450 µM (active)

Question: With `C[C@H](N)C(=O)N[C@@H](CCCNC(N)N)C(=O)N[C@H](C(=O)N[C@@H](CCCCN)C(=O)N[C@@H](CCC(N)=O)C(=O)N[C@H](C(=O)O)[C@@H](C)O)[C@@H](C)O` (H-A[Orn(CH(NH2)2)]TKQT-OH) as the compound, how does the Kd (protein: Histone-lysine N-methyltransferase NSD3, PDB entry 4gne) read?
Answer: 3400 µM (active)

Question: For `C[C@H](N)C(=O)N[C@@H](CCCNC(N)N)C(=O)N[C@H](C(=O)N[C@@H](CCCCN)C(=O)N[C@@H](CCC(N)=O)C(=O)N[C@H](C(=O)N[C@@H](C)C(=O)N[C@@H](CCCNC(N)N)C(=O)N[C@@H](CCCCN)C(=O)N[C@@H](CO)C(=O)O)[C@@H](C)O)[C@@H](C)O`, which Kd (protein: BHC80 PHD domain, PDB entry 2puy) is on record?
Answer: 30 µM (active)

Question: What does the source list for `C[C@H](N)C(=O)N[C@@H](CCCNC(N)N)C(=O)N[C@H](C(=O)N[C@@H](CCCCN(C)C)C(=O)N[C@@H](CCC(N)=O)C(=O)N[C@H](C(=O)O)[C@@H](C)O)[C@@H](C)O` (H-A[Orn(CH(NH2)2)]T[Lys(Me2)]QT-OH)?
Answer: Kd (protein: WD-repeat protein 5(WDR523), PDB entry 2o9k): 77 µM (active); Kd (protein: bromodomain PHD finger transcription factor, PDB entry 2fsa): 5 µM (active)

Question: With `C[C@H](N)C(=O)N[C@@H](CCCNC(N)N(C)C)C(=O)N[C@H](C(=O)N[C@@H](CCCCN(C)C)C(=O)N[C@@H](CCC(N)=O)C(=O)N[C@H](C(=O)N[C@@H](C)C(=O)O)[C@@H](C)O)[C@@H](C)O` (stereo partly specified) (H-A[X1]T[Lys(Me2)]QTA-OH) as the compound, how does the Kd (protein: hPHD-HD1 complex, PDB entry 2vpg) read?
Answer: 2.1 µM (active)

Question: For `C[C@H](N)C(=O)N[C@@H](CCCNC(N)N)C(=O)N[C@H](C(=O)N[C@@H](CCCCN)C(=O)N[C@@H](CCC(N)=O)C(=O)O)[C@@H](C)O[P+](O)(O)O`, which Kd (protein: human Survivin, PDB entry 3uig) is on record?
Answer: 4.8 µM (active)

Question: With `C[C@H](N)C(=O)N[C@@H](CCCNC(N)N)C(=O)N[C@H](C(=O)N[C@@H](CCCCN)C(=O)N[C@@H](CCC(N)=O)C(N)=O)[C@@H](C)O` as the compound, how does the Kd (protein: WD-repeat protein 5(WDR5), PDB entry 2co0) read?
Answer: 3.3 µM (active)

Question: Which Kd (protein: human Chromodomain-helicase-DNA-binding protein 1(CHD1), PDB entry 2b2v) does the source give for `CNCCCC[C@H](NC(=O)[C@@H](NC(=O)[C@H](CCCNC(N)N)NC(=O)[C@H](C)N)[C@@H](C)O)C(=O)N[C@@H](CCC(N)=O)C(=O)N[C@H](C(=O)O)[C@@H](C)O` (H-A[Orn(CH(NH2)2)]T[Lys(Me)]QT-OH) here?
Answer: 17 µM (active)

Question: Which Kd (protein: WD-repeat protein 5(WDR523), PDB entry 2h9m) does the source give for `C[C@H](N)C(=O)N[C@@H](CCCNC(N)N)C(=O)N[C@H](C(=O)N[C@@H](CCCCN)C(=O)N[C@@H](CCC(N)=O)C(=O)NCC(=O)O)[C@@H](C)O` (H-A[Orn(CH(NH2)2)]TKQG-OH) here?
Answer: 35 µM (active)

Question: With `CC[C@H](NC(=O)[C@@H](NC(=O)[C@H](CCCNC(N)N)NC(=O)[C@H](C)N)[C@@H](C)O)C(=O)N[C@@H](CCC(N)=O)C(=O)O` (H-A[Orn(CH(NH2)2)]T[Abu]Q-OH) as the compound, how does the Kd (protein: WD-repeat protein 5(WDR5), PDB entry 2h13) read?
Answer: 4.5 µM (active)

Question: And the Kd (protein: WD-repeat protein 5(WDR523), PDB entry 2h9n)?
Answer: 115 µM (active)
